# Source: PubChem BioAssay (National Center for Advancing Translational Sciences (NCATS))
# Compounds with a hit are over-represented: about 3.7% of the library has one in this group of screens.
# D3 antag = qHTS of D3 Dopamine Receptor Antagonist: qHTS; D(3) dopamine receptor (Homo sapiens), P35462; D3R cells, DiscoveRx beta-arrestin luminescence, antagonist mode; active compounds read low; max response, negative = inhibition, %; 2.5% of 360,000 active; AID 652054, 2013; in the data active = max response below about -50%; inconclusive = no clear call, values can overlap the other calls; also: % is scaled to controls: 0 for no effect and ±100 for the full control effect
# Target sequence (P35462 whole entry, looked up): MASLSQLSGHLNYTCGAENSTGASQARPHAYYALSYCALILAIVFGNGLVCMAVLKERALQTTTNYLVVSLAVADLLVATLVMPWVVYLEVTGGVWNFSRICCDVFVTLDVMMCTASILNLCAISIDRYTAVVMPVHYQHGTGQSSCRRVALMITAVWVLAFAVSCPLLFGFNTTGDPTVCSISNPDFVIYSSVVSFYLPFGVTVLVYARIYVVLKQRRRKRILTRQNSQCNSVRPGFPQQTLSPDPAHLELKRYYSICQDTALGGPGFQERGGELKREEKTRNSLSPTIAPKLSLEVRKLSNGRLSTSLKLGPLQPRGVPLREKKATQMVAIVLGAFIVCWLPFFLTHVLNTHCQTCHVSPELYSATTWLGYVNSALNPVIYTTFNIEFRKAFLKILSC
#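 Cells expressing the human receptor were seeded at 1500 cells/well, incubated overnight at 37 degrees C in 5% CO2, then exposed to library compounds with dopamine controls for 90 minutes at 37 degrees C before luminescent detection.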
# RGS4 inhibitor = Inhibitors of Regulator of G Protein Signaling (RGS) 4: qHTS; Regulator of G-protein signaling 4 (Homo sapiens), P49798; Transcreener GDP fluorescence polarization, RGS4-accelerated GTP hydrolysis; Potency, µM (doses to about 114 µM), for the others: top-dose activity change, negative = inhibition, actives largely listed as inhibitors; 0.039% of 390,000 active; also: potency is read from the fitted curve at half-maximal effect; % is scaled to controls: 0 for no effect and ±100 for the full control effect; nearly all actives have a fitted effect of over 75% in size
# Target sequence (P49798 whole entry, looked up): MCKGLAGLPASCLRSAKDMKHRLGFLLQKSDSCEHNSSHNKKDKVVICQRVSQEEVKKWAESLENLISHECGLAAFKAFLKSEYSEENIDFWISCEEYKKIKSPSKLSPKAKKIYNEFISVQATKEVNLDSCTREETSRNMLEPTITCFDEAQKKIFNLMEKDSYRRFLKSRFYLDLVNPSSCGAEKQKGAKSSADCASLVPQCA
#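 MLSMR compounds (23 nl, pin-transferred) preincubated 10 min at room temperature with a 500nM (2x) first reagent, then RGS4 at 900nM (2x) plus Transcreener GDP mix added; fluorescence polarization (620/688 nm) read before and after 90 min at 30 °C.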
# B2AR arrestin = qHTS assay of beta-arrestin-biased ligands of beta2-adrenergic receptor; beta-arrestin recruitment to beta2AR, cell-based reporter; Potency, µM (highest dose often 46.1 µM), for inactives: top-dose activation, usual class: activators; 0.02% of 330,000 active; AID 492947, 2010;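 also: potency is read from the fitted curve at half-maximal effect; 0% = DMSO controls and full agonism = EC100 isoproterenol or metaproterenol; nearly all actives have a fitted effect of over 65% in size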
# DRD3 agonist = qHTS of D3 Dopamine Receptor Agonist: qHTS. D3R DiscoveRx beta-arrestin cells, luminescence, 90 min. AID 652048, 2013. 0.58% of 410,000 active. D(3) dopamine receptor (Homo sapiens), P35462. max activation, %; in the data active = max activation above about 30%; also: 0% is about no effect
#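 Agonist mode: compounds and dopamine controls were applied to plated cells for 90 min at 37 degrees C after an overnight attachment at 1500 cells/well. Luminescent read-out followed 30 - 60 minutes at room temperature with DiscoveRx detection reagent.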
# PTHR1 agonist = qHTS for PTHR1 Agonists: Primary Screen; HEK293 GP2 PTHR1 cells, GloSensor cAMP luminescence, 1 h; Potency, µM (highest dose often 115 µM), for inactives: top-dose activation, most hits filed as activators; 0.075% of 410,000 active; also: potency is read from the fitted curve at half-maximal effect; nearly all actives have a fitted effect of over 55% in size
#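 HEK-293-derived GP2 cells expressing PTHR1 and a GloSensor cAMP reporter, 3,000/well, plated overnight, given luciferin plus IBMX (each 0.5 mM as added) for 1 h at 37 °C, then compound for 1 h at 37 °C. Luminescence was read after 15 min at room temperature.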
# BRCA1 expr up = qHTS Assay to Identify Small Molecule Activators of BRCA1 Expression | Potency, µM (series often up to 46.1 µM), for the others: at the highest dose activation, actives largely listed as activators | MCF7-BRCA1-FFLuc reporter, luminescence, 48 h; response scale: scaled: vehicle 0%, 10 µM genistein 100% | 1.1% of 380,000 active; also: potency is read from the fitted curve at half-maximal effect; nearly all actives have a fitted effect of over 80% in size
#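 Reporter cells (MCF7, BRCA1 promoter-firefly luciferase) received library compounds across a concentration series for 48 h. End-point luminescence was measured and concentration-effect curves derived after normalization.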
# * marks the source's active call; other numbers are inactive results; i = inactive; ? = inconclusive; / = no result given; [ ] = another dose, or the depositor's remark. Unless noted, calls follow the shape of the dose curve; as a rule, active = well fitted curve in the direction sought with a large enough effect; inconclusive = small, poorly fitted or top-dose-only effect, or another doubt; inactive = no such curve, though single readings can be large; an effect the other way counts as inactive or inconclusive.
SMILES,D3 antag,RGS4 inhibitor,B2AR arrestin,DRD3 agonist,PTHR1 agonist,BRCA1 expr up
CCc1ccc(S(=O)(=O)NCc2ccc(C(=O)NCCN(Cc3ccccc3)C(C)C)cc2)cc1,-91*,/,/,-16,-25%,-51%
O=C(COc1ccc(-c2nnco2)cc1)N1CCOCC1,11,17%,0%,-2,i,-5%
O=S(=O)(Nc1ccc2c(c1)nc1n2CCN(Cc2ccccc2)C1)c1ccccc1,?,-16%,-1%,0,i,-37%
O=S(=O)(c1ccc(Cl)s1)N1CCN(C/C=C/c2ccccc2)CC1,-82*,11%,1%,1,-23%[57.5 µM],-55%
C(=C\c1ccccc1)/CN1CCN(C(c2cccc3ccccc23)c2nnnn2C2CCCC2)CC1 (stereo not given),-99*,/,/,-13,-23%,-23%
C[C@H](O)[C@@H]1CN2CCc3c([nH]c4ccccc34)[C@@H]2C[C@@H]1N(C)C(=O)Nc1ccccc1,-29,/,/,-10,-24%,-10%
COCCCNCCCCOc1ccc(C)cc1[N+](=O)[O-],-70*,15%,-1%,-34,i,-10%
CCc1nc2c(OCCC3CCCCC3)cccn2c1N(C)C(=O)COc1ccccc1,-13,/,/,-27,-6%,-49%
Cc1cccc(N(Cc2ccccc2)C(=O)CN2C(=O)NC3(CCCCC3C)C2=O)c1 (stereo not given),-9,5%,0%,3,-19%,-15%
CC1(C)CC(=O)c2sc(NC(=O)C(C)(C)C)nc2C1,-19,12%,0%,-9,-51%,7.9µM*
CCOC(=O)c1nnn(-c2nonc2N)c1COc1ccccc1,-58*,6%,0%,-1,-37%[57.5 µM],-27%
CCN(CC)CCOC(=O)c1ccc(NC(=O)CCNC(=O)Cn2ccc3ccccc3c2=O)cc1,-64*,-48%,0%,0,1%,-1%
COc1ccc(-c2ccc(C)cc2)cc1[C@H]1[C@@H]2C=CCC[C@@]2(C)C(=O)N1Cc1ccccc1,-56*,5%,0%,-44,-36%,-36%
NC[C@@H]1O[C@H](O[C@H]2[C@@H](O)[C@H](O[C@@H]3[C@@H](O)[C@H](N)C[C@H](N)[C@H]3O[C@H]3O[C@H](CN)[C@@H](O)[C@H](O)[C@H]3N)O[C@@H]2CO)[C@H](N)[C@@H](O)[C@@H]1O,/,/,/,-2,/,/
CCCOc1ccc(F)cc1-c1cc(C(=O)NCc2ccccc2)[nH]n1,-99*,/,/,-19,i,-21%
Cc1nnc(SCc2ccc3c(c2)OCO3)s1,0,-10%,0%,-2,-69%[57.5 µM],8.9µM*
CNC(=O)c1c(Br)cnn1-c1ccc(C)cc1,9,-23%,0%,-1,i,?
COc1ccc(CN2C3CCC2CC(NC(=O)c2cc(OC)c(OC)c(OC)c2)C3)cc1 (stereo not given),-66*,12%,0%,-25,-25%,0%
Cc1ccc(C)c(NC(=O)c2ccc3c(=O)n4c(nc3c2)CCC4)c1,16,-10%,0%,0,-19%,4.5µM*
Cc1nc2ccc(NC(=O)CS(=O)(=O)c3ccc(F)cc3)cc2s1,-15,5%,?,-11,-4%,11µM*
O=C(CSc1nc2ccccc2s1)N1c2ccccc2Sc2ccc(Cl)cc21,-25,26%,1%,5,26%[57.5 µM],-35%
CC1CCCN(c2ncnc3c2cnn3-c2ccc(F)cc2)C1 (stereo not given),/,8%,/,3,-38%,/
CC1=C/C(=N\OS(=O)(=O)c2ccccc2)C(C)=CC1=O,-73*,?,0%,-1,i,-96%
CCOc1ccc(NC(=O)c2ccccc2NC(=O)CNC2CCCC(C)C2C)cc1 (stereo not given),9,-10%,-4%,11,-10%,-22%
CC[C@H](C)[C@H]1CNC(=S)N1CC1CCN(CCC23CC4CC(CC(C4)C2)C3)CC1,-83*,7%,/,-37,-70%,-28%
SMILES,D3 antag,RGS4 inhibitor,B2AR arrestin,DRD3 agonist,PTHR1 agonist,BRCA1 expr up
Cc1cc2c(OCC(O)CNC3CCCCC3)cccc2[nH]1 (stereo not given),-59*,8%,0%,-29,i,-5%
O=C(Nc1ccc2c(c1)C(=O)NC2=O)c1ccccc1,20,3%,0%,-4,-4%,-15%
CNC(=O)c1c(Cl)cnn1-c1ccc(C)cc1,4,-4%,3%,3,-16%,6.3µM*
Cc1cn(-c2cccnc2)c(C)c1CNC[C@H]1O[C@@H](n2cnc3c(N)ncnc32)[C@H](O)[C@@H]1O,-6,-7%,8%,5,-26%,-35%
CCn1c(C)c(C)c2cc(C(=O)NCCCN3CCCCCC3)ccc21,-29,5%[11.4 µM],-1%,-19,-1%,-2%
COc1ccc(NC(=O)C(NC(=O)/C=C\c2ccc3c(c2)OCO3)c2ccc(OC)cc2)cc1 (stereo not given),/,8%,/,-17,27%,/
Cc1c(Cl)cnc(NC(=O)COC(=O)c2cccc(S(=O)(=O)N3CCOCC3)c2)c1Cl,-25,/,/,-1,-1%,34%
COCCn1c(COc2ccc(C)cc2)nc2ccccc21,?,-2%,0%,3,-3%[57.5 µM],11µM*
CC(C)c1ccc(NC(=O)COc2ccccc2)cc1,1,4%,0%,-3,-41%,?
O=C(NCC1CC1)Nc1cccc(Cl)c1,-22,7%,0%,7,-10%,92%
Cc1oc(-c2ccccc2)nc1CNC(=O)Nc1ccccc1,/,15%,/,5,i,/
CC(O)c1nc2ccccc2n1CC(=O)N1CCN(c2ccccc2)CC1 (stereo not given),7,-29%,0%,-1,-58%,-21%
C=CCc1ccccc1OCC(O)CN1CCN(c2ccc(C)cc2)CC1 (stereo not given),-59*,0%,0%,-30,i,-6%
C[C@H](CO)N1C[C@H](C)[C@H](CN(C)Cc2ccncc2)OCc2ccccc2-c2c(n(C)c3ccccc23)C1=O,-2,/,/,-6,i,-24%
CCOc1ccc(NC(=O)CSc2nnnn2C2CC2)cc1S(=O)(=O)N1CCCC1,10,0%,0%,-2,-5%,-3%
CC(=O)NCC1(c2ccccc2)CCN(CCCC(=O)c2ccc(F)cc2)CC1,-116*,/,/,-8,i,35%
